Reference: PubChem BioAssay (Tox21)
Several values for one entry are separate records, joined by “and”; a condition that tells them apart may be missing. Identical values can stand only once. Results filed as inconclusive are left out. A call without a number means that no potency is given here. Some structures have more than one record in an assay (separate samples or runs), and their calls can disagree. Activity calls are given as the source filed them. Unless noted, the call rests on the fitted dose curve; in most records, active means well fitted curve in the direction sought with a large enough effect in the repeat runs; inconclusive means weak or mixed curves; inactive means no such curve, though single readings can be large; an effect the other way counts as inactive or inconclusive.

Legend:
[1] = qHTS assay to identify small molecule agonists of H2AX (AID 1224845; active means well fitted activation curve with a large enough effect in the signal ratio in the repeat runs, not every such curve was filed as active; the % refers to the signal ratio)
Summary of the method: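 Wild-type CHO-K1 cells, plated overnight, exposed 3hr at 37C to 15 concentrations (0.76% DMSO final). Lysed, then HTRF anti-pH2AX (S139) cryptate and anti-H2AX-d2 antibodies, 24 hr room temperature; 665/620 nm emission read.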

[2] = qHTS assay to identify small molecule agonists of H2AX - cell viability counter screen (AID 1224847; calls by dose curve; further: nearly all actives have a fitted effect of over 30% in size; further: potency means the concentration at half of the fitted maximal effect)
Summary of the method: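 CHO-K1 wt, 1000 cells/well, o/n 37C; cpds 15 conc, 3 h 37C, 0.76% DMSO; CellTiter-Glo, 30 min RT, luminescence.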

[3] = qHTS RealTime-Glo MT Cell Viability Assay in HepG2 cells - 24 hour (AID 1224867); further: nearly all actives have a fitted effect of over 50% in size
Summary of the method: (§1)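 qHTS, HepG2, 600 cells/well, RealTime-Glo (NanoLuc + prosubstrate) added with cells; 5 h preincubation; DMSO compound addition; 37 C; luminescence at 0/8/16/24/32/40 h.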

[4] = qHTS RealTime-Glo MT Cell Viability Assay in HEK293 cells - 32 hour (AID 1224868); further: nearly all actives have a fitted effect of over 50% in size; further: potency means the concentration at half of the fitted maximal effect
Summary of the method: (§2)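 Assay medium contained NanoLuc luciferase plus cell-permeant prosubstrate, added with HEK293 cells at 600 cells/well. After 5 h at 37 C/5% CO2 compounds were added; plates stayed at 37 C for 40 h with serial luminescence reads.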

[5] = A CellTox Green Cytotoxicity Assay to monitor cytotoxicity in HEK293 cells - 0 hour (AID 1224869); further: nearly all actives have a fitted effect of over 50% in size
Summary of the method: (§3)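 Nonlytic real-time cytotoxicity: HEK293 + CellTox Green reagent plated, 5 h preincubation, pintool compound addition (23 nL in DMSO), 37 C for 40 h, fluorescence measured at successive time points.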

[6] = qHTS RealTime-Glo MT Cell Viability Assay in HepG2 cells - 40 hour (AID 1224870); further: nearly all actives have a fitted effect of over 50% in size
Summary of the method: (§4)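 HepG2 cells (600/well) mixed with RealTime-Glo MT reagent, settled 5 h at 37 C/5% CO2 before compound addition. Nonlytic NanoLuc luminescence from viable-cell prosubstrate reduction read repeatedly during 40 h treatment at 37 C.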

[7] = A CellTox Green Cytotoxicity Assay to monitor cytotoxicity in HEK293 cells - 40 hour (AID 1224871); further: nearly all actives have a fitted effect of over 45% in size; further: potency means the concentration at half of the fitted maximal effect
Summary of the method: as §3

[8] = qHTS RealTime-Glo MT Cell Viability Assay in HEK293 cells - 16 hour (AID 1224872)
Summary of the method: as §2

[9] = qHTS RealTime-Glo MT Cell Viability Assay in HepG2 cells - 8 hour (AID 1224873); further: nearly all actives have a fitted effect of over 55% in size
Summary of the method: as §4

[10] = qHTS RealTime-Glo MT Cell Viability Assay in HEK293 cells - 40 hour (AID 1224874); conditions: RealTime-Glo luminescence; max response: stronger effect = lower value; further: nearly all actives have a fitted effect of over 50% in size; further: potency means the concentration at half of the fitted maximal effect
Summary of the method: (§5)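 Cells were seeded together with NanoLuc luciferase and a prosubstrate that viable cells reduce to a luciferase substrate. After a 5 h incubation at 37 C/5% CO2, compounds were added and luminescence was measured repeatedly during 40 h of treatment.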

[11] = A CellTox Green Cytotoxicity Assay to monitor cytotoxicity in HepG2 cells - 16 hour (AID 1224876); further: nearly all actives have a fitted effect of over 45% in size
Summary of the method: (§6)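 Read-out is fluorescence of a cyanine dye excluded from live cells that stains DNA of dead HepG2 cells, with signal proportional to cytotoxicity. Plates were read at 0, 8, 16, 24, 32 and 40 h after compound addition.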

[12] = qHTS RealTime-Glo MT Cell Viability Assay in HepG2 cells - 32 hour (AID 1224877); further: nearly all actives have a fitted effect of over 55% in size
Summary of the method: as §1

[13] = A CellTox Green Cytotoxicity Assay to monitor cytotoxicity in HepG2 cells - 24 hour (AID 1224878); further: nearly all actives have a fitted effect of over 45% in size; further: potency means the concentration at half of the fitted maximal effect
Summary of the method: as §6

[14] = A CellTox Green Cytotoxicity Assay to monitor cytotoxicity in HepG2 cells - 40 hour (AID 1224879); further: nearly all actives have a fitted effect of over 40% in size; further: potency means the concentration at half of the fitted maximal effect
Summary of the method: as §6

[15] = qHTS RealTime-Glo MT Cell Viability Assay in HEK293 cells - 0 hour (AID 1224880); further: top concentration of the series differs between compounds; nearly all actives have a fitted effect of over 45% in size
Summary of the method: as §5

[16] = qHTS assay to identify small molecule antagonists of the estrogen related receptor (ERR) signaling pathway from Tox21 library (AID 1224848); further: nearly all actives have a fitted effect of over 50% in size
Summary of the method: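 ERR reporter cell line (from NTP) seeded 2,000 cells/well, rested 6 h at 37 C/5% CO2, then pin-dosed with compounds in DMSO. After 18 h at 37 C, ONE-Glo added; luminescence read after 30 min at room temperature.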

[17] = qHTS assay to identify small molecule agonists of the estrogen related receptor (ERR) signaling pathway from Tox21 library (AID 1224849; calls by dose curve; further: nearly all actives have a fitted effect of over 15% in size); conditions: ERR reporter cell line, ONE-Glo luciferase, 18 h; at 92.4 µM (top of the series)
Summary of the method: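 ERR cells, 6 h pre-incubation 37 C/5% CO2; cpd in DMSO pinned; 18 h 37 C; ONE-Glo added, 30 min RT; luminescence read. Agonist mode, qHTS.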

[18] = A CellTox Green Cytotoxicity Assay to monitor cytotoxicity in HEK293 cells - 24 hour (AID 1224875); further: nearly all actives have a fitted effect of over 45% in size
Summary of the method: as §3

[19] = qHTS assay to identify small molecule agonists of the hypoxia (HIF-1) signaling pathway (AID 1224846; active means well fitted activation curve with a large enough effect in the signal ratio in the repeat runs, not every such curve was filed as active; the % refers to the signal ratio)
Summary of the method: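 Cell line: CellSensor HRE-bla ME-180; 2,000 cells/well; 0.5% dialyzed FBS; 5 h preincubation; DMSO compound pin transfer; 17 h, 37C, 5% CO2; CCF4-AM added; bla FRET signal scored for activation.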

Row | Compound | Potency [1] | Potency [2] | Potency [3] | Potency [4] | Potency [5] | Potency [6] | Potency [7] | Potency [8] | Potency [9] | max response [10] | Potency [11] | Potency [12] | Potency [13] | Potency [14] | Potency [15] | Potency [16] | activity change, positive = activation [17] | Potency [18] | Potency [10] | outcome [19]
1 | CC(O)(P(=O)(O)O)P(=O)(O)O | inactive | inactive | inactive | inactive | inactive | inactive | inactive | inactive | inactive | -0.279% (inactive) and 1.56% (inactive) and -3.74% (inactive) | inactive | inactive | inactive | inactive | inactive | – | – | – | – | –
2 | C1=CC2C3C=CC(C3)C2C1 (stereo unspecified) | inactive | – | inactive | – | – | inactive | – | inactive | inactive | 0.978% (inactive) | – | inactive | inactive | inactive | inactive | inactive | -1.35% (inactive) | – | – | –
3 | C/C=C/C=C/C(=O)O | inactive | inactive | – | inactive | inactive | – | inactive | – | inactive | 4.62% (inactive) and 7.49% (inactive) | inactive | inactive | inactive | inactive | inactive | – | – | inactive | – | –
4 | O=C1NC(=O)C(c2ccccc2)(c2ccccc2)N1 | inactive | inactive | – | inactive | inactive | inactive | inactive and 16.9 µM (active) | inactive | inactive | -30.3% (inactive) and -21% (inactive) | – | inactive | inactive and 23.9 µM (active) | inactive and 23.9 µM (active) | inactive | – | – | – | – | –
5 | Nc1ccc(S(N)(=O)=O)cc1 | inactive | inactive | – | inactive | inactive | inactive | inactive | – | inactive | 9.21% (inactive) and 0.884% (inactive) and 1.65% (inactive) | inactive | inactive | – | inactive | inactive | – | – | inactive | – | –
6 | CCCCC(CC)C(=O)O (stereo unspecified) | inactive | inactive | – | inactive | inactive | – | inactive | inactive | inactive | – | – | inactive | – | inactive | inactive | – | – | – | – | –
7 | Nc1ccc(O)c([N+](=O)[O-])c1 | – | inactive | inactive | – | inactive | – | – | – | inactive | – | – | inactive | – | inactive | – | inactive | 60.3% (active) | inactive | – | –
8 | O=CC(=O)c1ccccc1 | – | – | – | – | inactive | inactive | – | – | inactive | 13% (inactive) | – | inactive | – | inactive | inactive | inactive | -0.129% (inactive) | – | – | –
9 | Cc1cc(=O)oc2cc(O)ccc12 | – | inactive | – | inactive | inactive | – | inactive | – | inactive | -14.5% (inactive) and -7.95% (inactive) and -6.84% (inactive) | inactive | inactive | – | inactive | inactive | – | – | inactive | – | –
10 | C=C1CC[C@H](O)C/C1=C\C=C1/CCC[C@]2(C)[C@@H]([C@H](C)CCCC(C)C)CC[C@@H]12 | – | 112 µM (active) | – | 43.2 µM (active) | inactive | inactive | – | – | inactive | – | inactive | inactive | inactive | inactive | inactive | – | – | inactive | 43.2 µM (active) | –
11 | C[C@](N)(Cc1ccc(O)c(O)c1)C(=O)O | – | inactive | inactive | inactive | inactive | – | inactive | inactive | inactive | -19.7% (inactive) and -21.3% (inactive) and 9.87% (inactive) | – | inactive | – | inactive | inactive | – | – | – | – | inactive
12 | NC(CO)(CO)CO | inactive | inactive | – | inactive | inactive | inactive | inactive | – | inactive | – | inactive | inactive | inactive | inactive | inactive | – | – | – | – | –
